D3 ag – activates the human D3 dopamine receptor | D3R DiscoveRx beta-arrestin cells, luminescence, 90 min | max activation, % | actives 0.58% (n = 410,000); in the data active means max activation above about 30%; further: 0% is about no effect
Target sequence (P35462 whole entry, looked up): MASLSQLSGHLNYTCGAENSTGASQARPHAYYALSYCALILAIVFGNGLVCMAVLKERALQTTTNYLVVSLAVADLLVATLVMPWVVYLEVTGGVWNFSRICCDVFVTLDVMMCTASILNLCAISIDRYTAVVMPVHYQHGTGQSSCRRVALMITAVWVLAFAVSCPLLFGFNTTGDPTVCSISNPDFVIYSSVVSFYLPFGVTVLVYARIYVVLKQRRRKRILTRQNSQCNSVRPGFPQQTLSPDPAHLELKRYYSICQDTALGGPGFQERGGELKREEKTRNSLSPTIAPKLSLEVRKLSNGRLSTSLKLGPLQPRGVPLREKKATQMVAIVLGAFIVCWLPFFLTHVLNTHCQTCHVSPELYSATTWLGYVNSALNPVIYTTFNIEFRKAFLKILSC
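Agonist mode: compounds and dopamine controls were applied to plated cells for 90 min at 37 degrees C after an overnight attachment at 1500 cells/well. Luminescent read-out followed 30 - 60 minutes at room temperature with DiscoveRx detection reagent.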
a7 integrin act – integrin-mediated muscular dystrophy alleviation activation; alpha7betagal myoblasts, beta-gal FDG fluorescence, 48 h; Potency, µM (titrated, usually from 38.3 µM), for the others: top-dose activation, most hits filed as activators; actives 0.064% (n = 350,000); AID 624291;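 further: potency means the concentration at half of the fitted maximal effect; 100% = response of the positive control SU9516; nearly all actives have a fitted effect of over 60% in size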
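Alpha7betagal+/- myoblasts (passage 13) were plated 16-24 hr, then exposed to compounds (1:260 dilution of DMSO stock) for 48 hours at 37C. After MPER lysis, β-galactosidase reporter activity was read as FDG fluorescence (ex 480/em 540) after 30 minutes.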
IL1B secr inh – inhibitors of inflammasome signaling (IL-1 beta secretion). THP-1 LPS/ATP IL-1B secretion, AlphaLISA, 16 h; hits give low values. activity change, % at 57.5 µM. actives 4.7% (n = 360,000). AID 743279; in the data active means activity change below about -50%; inconclusive means mostly about -30% to -49%; further: on the % scale 0 is the no-effect control and ±100 the full control effect
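Secreted IL-1B measured by AlphaLISA bead assay after 16 h compound exposure of THP-1 cells; compounds (final up to 57.5 uM) added 1 h before LPS (250 ng/mL) and ATP (1.25 mM) stimulation; lower signal means less secretion.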
ATXN2 expr inh – ATXN2 expression inhibition; HEK-293 ATXN2-luciferase reporter, luminescence, 24 h; Potency, µM (series often up to 57 µM), inactives show top-dose activity change, negative = inhibition, most hits filed as inhibitors; actives 0.72% (n = 360,000); further: potency means the concentration at half of the fitted maximal effect; on the % scale 0 is the no-effect control and ±100 the full control effect; nearly all actives have a fitted effect of over 55% in size
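ATXN2-luciferase reporter cells (luciferase flanked by upstream and downstream ATXN2 gene portions) were treated 24 h at 37 °C with compounds at up to 57 uM. SteadyGlo luminescence gave expression; GF-AFC fluorescence gave viability.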
D3 antag – antagonists of human D3 dopamine receptor | P35462 | D3R cells, DiscoveRx beta-arrestin luminescence, antagonist mode; hits give low values | max response, negative = inhibition, % | actives 2.5% (n = 360,000) | AID 652054; in the data active means max response below about -50%; inconclusive means no clear call, values can overlap the other calls; further: on the % scale 0 is the no-effect control and ±100 the full control effect
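Cells expressing the human receptor were seeded at 1500 cells/well, incubated overnight at 37 degrees C in 5% CO2, then exposed to library compounds with dopamine controls for 90 minutes at 37 degrees C before luminescent detection.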
S2 tox – reduces viability in counter-screen for ATXN expression inhibitors; S2 cells (HEK-293 line with an ATXN2-luciferase reporter) viability, CellTiter-Fluor protease fluorescence, 24 h; Potency, µM (doses to about 56.7 µM), usual class: cytotoxic; actives 0.49% (n = 400,000); further: potency means the concentration at half of the fitted maximal effect; nearly all actives have a fitted effect of over 40% in size
Starred values were filed as active, the others as inactive; i = inactive; ? = inconclusive; . = no result given; [ ] = dose if it differs, or a comment. Only some compounds are listed: those with a hit (about 7% of all), similar ones and a draw of the others. Unless noted, the call rests on the fitted dose curve; in most records, active means well fitted curve in the direction sought with a large enough effect; inconclusive means small, poorly fitted or top-dose-only effect, or another doubt; inactive means no such curve, though single readings can be large; an effect the other way counts as inactive or inconclusive.

SMILES	D3 ag	a7 integrin act	IL1B secr inh	ATXN2 expr inh	D3 antag	S2 tox
CN(C(=O)CSc1nnc(-c2ccc(F)cc2)c2ccccc12)C1CCS(=O)(=O)C1 (stereo not drawn)	0	2%	-91*	39%	-3	i
COc1cc(C)c(S(=O)(=O)N2CCOCC2)cc1C	-1	-9%	28	3%	-85*	i
CCn1c(COc2ccc(C)cc2)nc2ccccc21	2	22%	-76*	33%	-7	i
CC(C)(C)CNC(CO)C12CC3CC(CC(C3)C1)C2 (stereo not drawn)	-3	6%	20	-11%	-54*	i
O=C1Nc2ccccc2/C1=C/C(=O)c1cccs1	-6	-45%	-119*	?	-16	?
CCOc1ccc(-c2ccc(/C=C3/C(=N)N4C=CSC4=NC3=O)o2)c([N+](=O)[O-])c1	3	-19%	7	25µM*	-20	.
Cc1cccc(NC(=S)N(CCN2CCOCC2)Cc2cc3cc4c(cc3[nH]c2=O)OCCO4)c1	0	-24%	-28	.	3	i
Cc1cc(=O)[nH]c2nnc(SCC(=O)NC(C)(C)C)n12	-8	.	.	.	.	.
Cc1ccc(NC2=C(NCCO)C(=O)c3ccccc3C2=O)cc1	0	-21%	-17	24%	-12	i
COc1ccc(Sc2ccc(-c3nc4cnccn4c3NC3CCCCC3)cc2OC)cc1	46*	4%	?	-27%	49	.
Cc1ccc(Nc2nc3ccccc3c3nnc(C)n23)cc1Cl	1	.	.	.	.	.
CCOC(=O)N1CCC(N2C(=O)c3ccccc3C2Nc2cc(OC)c(OC)c(OC)c2)CC1 (stereo not drawn)	-1	-11%	-19	3%	-6	i
CN(C(=O)COC(=O)Cc1c(Cl)cccc1Cl)C1CCS(=O)(=O)C1 (stereo not drawn)	1	?	-8	.	8	i
COC(=O)CNC(=O)c1cnn(-c2ncc3c(n2)-c2ccccc2CCC3)c1C1CC1	.	.	.	.	.	i
COc1cc(NC(=O)c2cccnc2)c(OC)cc1NC(=O)c1ccc(Br)cc1	121*	-1%	-1	0%	18	i
C=CCc1cc(Cl)ccc1OCCNCCOC	-12	-60%	?	-19%[11.3 µM]	-56*	i
COc1ccc(O)c(/C=N/NC(=S)Nc2cccc(S(=O)(=O)N(C)C)c2)c1	2	-13%	-63*	?	48	i
Cc1nc(C(=O)NCCO)cc2c1[nH]c1ccccc12	1	1%	-4	.	3	i
Cc1ccc2c(c1)c1c(c(=O)n(-c3cccc(Cl)c3)c(=O)n1CC(N)=O)n2C	6	.	.	16%	.	i
CCOC(=O)N1CCN(C(=O)CCN2C(=O)/C(=C\c3ccc(OC)c(OC)c3)SC2=S)CC1	2	-1%	-3	.	8	i
CN(C)CCNC(=O)c1ccc2c(c1)N(Cc1c(F)cccc1Cl)C(=O)c1ccccc1S2	-2	.	.	22µM*	.	i
Oc1ccccc1-c1nc(NC2CCCC2)c2ccccc2n1	2	0%	-12	-8%	34	i
c1cc(Nc2cccc3nccnc23)c2nccnc2c1	5	-38%	-54*	-21%	17	i
Cc1cc(N2CCCC2=O)cc(C)c1S(=O)(=O)NCCOc1ccccc1	6	0%	?	-19%	8	i
O=C(/C=C/c1ccccc1)Nc1cccnc1	-4	43%	-6	.	-19	i
SMILES	D3 ag	a7 integrin act	IL1B secr inh	ATXN2 expr inh	D3 antag	S2 tox
COc1ccc(OC)c(Nc2nc(-c3ccc(C)cc3)nc3ccccc23)c1	-8	.	.	.	.	.
Clc1cc(Br)ccc1OCCOCCN1CCCC1	-18	-60%	-91*	-22%	-81*	i
CC(C)OC(=O)Nc1ccc(Oc2c(F)c(F)c(F)c(F)c2F)cc1	1	0%	16	2%	-24	i
Cc1cccc(NC(=O)Cn2c(O)c(N=NC(=O)c3ccccc3O)c3ccccc32)c1	-9	17%	5	?	-71*	?
CC1CCN(CCc2nc3cc(NC(=O)Nc4ccccc4)ccc3n2C)CC1	-5	-11%	-2	39%	-60*	i
CCc1cccc2c1Sc1ccccc1CC2N1CCNCC1 (stereo not drawn)	-24	-66%	-93*	.	-63*	.
Cc1cccc(OCC(=O)Nc2cc(S(=O)(=O)N3CCOCC3)ccc2N2CCCC2)c1C	1	3%	-81*	-11%	-1	i
CCOC(=O)C1(CCOc2ccccc2)CCN(Cc2cccc(OCCO)c2)CC1	-12	-16%	-15	-8%	-16	i
CCOc1ccccc1C(=O)NC1CCN(CC(=O)Nc2cc(OC)ccc2OC)CC1	-7	11%	4	.	7	?
Clc1ccc(CNCC2CCCO2)c(Cl)c1 (stereo not drawn)	-13	28%	3	-22%	-24	i
CCOc1ccc(NC(=O)CSC(N)=O)cc1	-5	-18%	-9	-22%	-72*	i
CN(Cc1ccc(F)cc1)C(=O)c1cccc(S(=O)(=O)N2CCN(Cc3ccccc3)CC2)c1	-1	-58%	-61*	-27%	-4	i
O=C(CCl)NN1C(=O)NC2(CCCCC2)C1=O	-3	-45%	0	11%	-9	i
O=c1cc(OCc2ccccc2)cc[nH]1	4	10%	-66*	6%	8	i
COc1cc(Nc2nc3ccccc3nc2NS(=O)(=O)c2ccc([N+](=O)[O-])cc2)cc(OC)c1OC	2	?	-12	-24%	-15	?
Cc1cccc(C)c1OCc1cc(C(=O)N2CCN(c3ccc(F)cc3)CC2)no1	-1	-3%	-51*	7%	1	i
COc1ccccc1N1CCN(C(=O)CSc2nc3ccccc3nc2Cc2ccc(F)cc2)CC1	3	.	.	11%	.	i
O=C(NCCCN1CCCC1=O)c1nnc(Cc2c(F)cccc2Cl)o1	10	14%	-1	1%	8	i
COc1cccc(/C=N/NC(=O)c2nnn(-c3nonc3N)c2CN(C)c2ccccc2)c1	-2	5%	-21	.	-1	?
CC(C)(C)c1ccc(OCCCNCc2ccccc2)cc1	-25	-44%	-102*	-3%	?	i
